# Measurements as given in PubChem BioAssay (NCATS).
# Values without a mark were called inactive. Results filed as inconclusive are left out. Where a call stands in place of a potency, no number is given. Calls of active or inactive are those of the source. Unless noted, calls follow the shape of the dose curve; as a rule, active = well fitted curve in the direction sought with a large enough effect; inconclusive = small, poorly fitted or top-dose-only effect, or another doubt; inactive = no such curve, though single readings can be large; an effect the other way counts as inactive or inconclusive.
# Columns and labels:
# [1] = target: Glucocorticoid receptor (Homo sapiens) (UniProt P04150); test: GR-EFC Redistribution (AID 451; calls by dose curve; also: potency is read from the fitted curve at half-maximal effect); conditions: CHO-K1 GR-EFC translocation, beta-gal luminescence, 2 h
# Chain of Glucocorticoid receptor (Homo sapiens) (P04150 whole entry, looked up, the tested form may be a part): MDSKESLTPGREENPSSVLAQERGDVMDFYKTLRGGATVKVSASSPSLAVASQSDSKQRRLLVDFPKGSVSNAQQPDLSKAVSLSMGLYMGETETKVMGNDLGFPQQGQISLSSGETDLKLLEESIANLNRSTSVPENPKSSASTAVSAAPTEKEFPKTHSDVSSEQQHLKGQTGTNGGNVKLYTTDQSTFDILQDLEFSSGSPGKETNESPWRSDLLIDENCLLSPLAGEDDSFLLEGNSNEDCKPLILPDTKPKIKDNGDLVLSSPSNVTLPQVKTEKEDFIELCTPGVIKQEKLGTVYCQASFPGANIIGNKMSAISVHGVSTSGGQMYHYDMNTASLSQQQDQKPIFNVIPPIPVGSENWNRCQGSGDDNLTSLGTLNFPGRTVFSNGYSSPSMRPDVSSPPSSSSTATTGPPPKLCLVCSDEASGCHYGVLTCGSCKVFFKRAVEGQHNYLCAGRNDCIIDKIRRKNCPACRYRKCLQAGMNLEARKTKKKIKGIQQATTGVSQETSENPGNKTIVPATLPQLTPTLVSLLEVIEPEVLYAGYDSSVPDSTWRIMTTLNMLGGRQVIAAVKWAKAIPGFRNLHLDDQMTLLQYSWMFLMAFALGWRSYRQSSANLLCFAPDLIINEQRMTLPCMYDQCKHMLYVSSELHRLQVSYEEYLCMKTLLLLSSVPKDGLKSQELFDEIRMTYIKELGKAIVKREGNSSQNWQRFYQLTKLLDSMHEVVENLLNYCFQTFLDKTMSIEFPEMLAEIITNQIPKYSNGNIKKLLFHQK
# Summary of the method: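 Translocation of GR-ED fusion to nuclear EA restores b-gal, read by luminescence after 1 h room-temperature detection. Engineered CHO-K1 biosensor cells, 1,000/well, exposed 2 h at 37 C to titrations up to 46 uM final.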
# [2] = target: 3',5'-cyclic-AMP phosphodiesterase 4B (Homo sapiens) (UniProt Q07343); test: qHTS Assay for Inhibitors of PDE-IV (AID 607; active = well fitted activation curve with a large enough effect in the main read-out, with a control signal flat, not every such curve was filed as active); conditions: HEK293 ACTOne CNG channel cells, membrane potential fluorescence; series mostly up to 22.9 µM
# Chain of 3',5'-cyclic-AMP phosphodiesterase 4B (Homo sapiens) (Q07343 whole entry, looked up): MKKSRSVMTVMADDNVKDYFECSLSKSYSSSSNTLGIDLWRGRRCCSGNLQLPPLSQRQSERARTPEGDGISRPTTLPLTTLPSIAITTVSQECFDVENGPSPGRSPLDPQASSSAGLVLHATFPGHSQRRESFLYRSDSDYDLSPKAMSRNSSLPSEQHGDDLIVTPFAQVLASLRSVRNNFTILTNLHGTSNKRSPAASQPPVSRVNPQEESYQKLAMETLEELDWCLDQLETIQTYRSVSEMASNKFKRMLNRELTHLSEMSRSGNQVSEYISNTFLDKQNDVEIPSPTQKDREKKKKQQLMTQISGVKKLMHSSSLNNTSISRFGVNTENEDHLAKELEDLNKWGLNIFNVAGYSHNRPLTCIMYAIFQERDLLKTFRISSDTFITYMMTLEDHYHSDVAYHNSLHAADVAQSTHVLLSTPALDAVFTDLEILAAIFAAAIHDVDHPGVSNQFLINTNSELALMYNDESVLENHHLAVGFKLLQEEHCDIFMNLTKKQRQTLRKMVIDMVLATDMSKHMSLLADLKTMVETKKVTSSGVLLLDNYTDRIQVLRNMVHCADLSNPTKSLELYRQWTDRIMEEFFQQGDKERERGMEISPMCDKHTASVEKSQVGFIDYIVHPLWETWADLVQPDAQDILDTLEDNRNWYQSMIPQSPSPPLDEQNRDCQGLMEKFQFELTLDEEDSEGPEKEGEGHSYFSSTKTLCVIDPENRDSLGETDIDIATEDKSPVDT
# Summary of the method: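 Cell-based read-out of cAMP via a modified cyclic nucleotide-gated channel and membrane potential dye (535/590 nm) in HEK293 cells expressing PDE4 endogenously. Compounds tested up to 22.9 uM final; 100 uM RO 20-1724 reference.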
# [3] = target: Cytochrome P450 2D6 (Homo sapiens) (UniProt P10635); test: qHTS Assay for Inhibitors and Substrates of Cytochrome P450 2D6 (AID 891); conditions: recombinant CYP2D6, luciferin-ME EGE luminescence; series mostly up to 57.1 µM;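 also: luciferin methyl ether substrate demethylated by CYP2D6 with NADPH regeneration; nearly all actives have a fitted effect of over 60% in size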
# Chain of Cytochrome P450 2D6 (Homo sapiens) (P10635 whole entry, looked up): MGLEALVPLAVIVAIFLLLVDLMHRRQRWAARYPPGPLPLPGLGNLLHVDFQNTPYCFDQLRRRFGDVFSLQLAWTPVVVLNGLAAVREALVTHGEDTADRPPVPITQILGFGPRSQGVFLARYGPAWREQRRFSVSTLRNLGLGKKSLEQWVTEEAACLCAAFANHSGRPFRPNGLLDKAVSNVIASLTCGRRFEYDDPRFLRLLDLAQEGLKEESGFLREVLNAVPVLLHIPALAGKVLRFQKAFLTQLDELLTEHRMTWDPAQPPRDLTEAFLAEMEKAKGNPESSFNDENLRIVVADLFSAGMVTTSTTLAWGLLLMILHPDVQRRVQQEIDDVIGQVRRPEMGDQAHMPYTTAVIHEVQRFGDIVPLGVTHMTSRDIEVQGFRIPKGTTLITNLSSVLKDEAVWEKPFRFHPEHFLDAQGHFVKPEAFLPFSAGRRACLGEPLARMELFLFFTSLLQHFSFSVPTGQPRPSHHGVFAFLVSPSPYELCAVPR
# Summary of the method: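 Luminescent read-out of luciferin formed by 5 nM human CYP2D6 demethylating 30 uM Luciferin-ME EGE (Km level) over 60 min at room temperature after NADPH regeneration addition. Data normalized to full inhibition by 1.43 uM quinidine.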
# [4] = target: Mitogen-activated protein kinase 10 (Mus musculus) (UniProt Q61831); test: JNK3 AlphaScreen Assay (AID 530; active = well fitted curve in either direction with a large enough effect, not every such curve was filed as active;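 also: kinase came from lysate of stimulated human HepG2 cells; signal reports phosphorylation of biotinylated GST-cJun 1-79 at Ser73 with 10 µM ATP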); conditions: JNK3 lysate, c-Jun phosphorylation; series mostly up to 57.1 µM
# Summary of the method: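 qHTS titrations with 15 min compound pre-incubation before adding ATP (10 uM final). Read-out: AlphaScreen of Ser73-phosphorylated biotin-GST-cJun using HepG2 lysate JNK3 activated by IL-1β and TNFα.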
# [5] = target: Cytochrome P450 2C9 (Homo sapiens) (UniProt P11712); test: qHTS Assay for Inhibitors and Substrates of Cytochrome P450 2C9 (AID 883); conditions: recombinant CYP2C9, luciferin-H luminescence, 60 min; series mostly up to 57.1 µM; also: nearly all actives have a fitted effect of over 60% in size
# Chain of Cytochrome P450 2C9 (Homo sapiens) (P11712 whole entry, looked up): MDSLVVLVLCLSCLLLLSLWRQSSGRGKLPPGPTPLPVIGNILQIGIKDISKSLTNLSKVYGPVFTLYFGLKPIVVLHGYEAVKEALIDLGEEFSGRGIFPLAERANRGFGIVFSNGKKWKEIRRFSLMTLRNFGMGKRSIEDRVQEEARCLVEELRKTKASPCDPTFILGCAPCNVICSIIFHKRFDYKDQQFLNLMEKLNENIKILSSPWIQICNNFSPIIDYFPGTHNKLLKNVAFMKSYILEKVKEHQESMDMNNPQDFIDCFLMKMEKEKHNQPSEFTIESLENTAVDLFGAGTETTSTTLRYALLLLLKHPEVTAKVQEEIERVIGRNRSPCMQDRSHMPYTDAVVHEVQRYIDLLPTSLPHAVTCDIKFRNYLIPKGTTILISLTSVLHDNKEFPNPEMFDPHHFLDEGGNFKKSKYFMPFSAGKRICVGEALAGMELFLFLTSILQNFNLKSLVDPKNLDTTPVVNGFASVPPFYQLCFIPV
# Summary of the method: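 Turnover of Luciferin-H (100uM, KM) by 10nM human CYP2C9 was measured over 60 min at 37C with NADPH regeneration; inhibitors and some substrates reduce luminescence. Data normalized to sulphaphenazole 57uM.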
# [6] = target: Cytochrome P450 2C19 (Homo sapiens) (UniProt P33261); test: qHTS Assay for Inhibitors and Substrates of Cytochrome P450 2C19 (AID 899); conditions: recombinant CYP2C19, luciferin-H EGE luminescence; series mostly up to 57.1 µM; also: nearly all actives have a fitted effect of over 60% in size
# Chain of Cytochrome P450 2C19 (Homo sapiens) (P33261 whole entry, looked up): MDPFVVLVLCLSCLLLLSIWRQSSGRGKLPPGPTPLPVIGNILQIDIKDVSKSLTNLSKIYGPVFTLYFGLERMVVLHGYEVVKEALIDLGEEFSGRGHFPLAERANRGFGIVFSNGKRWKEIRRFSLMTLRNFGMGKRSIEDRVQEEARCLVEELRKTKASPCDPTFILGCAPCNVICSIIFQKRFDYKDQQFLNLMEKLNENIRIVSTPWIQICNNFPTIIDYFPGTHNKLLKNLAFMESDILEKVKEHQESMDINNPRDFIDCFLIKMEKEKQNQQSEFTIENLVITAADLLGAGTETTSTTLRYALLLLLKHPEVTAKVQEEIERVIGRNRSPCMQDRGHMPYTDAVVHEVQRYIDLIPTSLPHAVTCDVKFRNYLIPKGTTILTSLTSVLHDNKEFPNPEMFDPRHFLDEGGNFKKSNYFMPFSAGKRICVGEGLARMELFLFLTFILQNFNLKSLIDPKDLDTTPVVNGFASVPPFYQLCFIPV
# Summary of the method: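 Reactions contain 5nM enzyme, 10uM Luciferin-H EGE (KM) and 50mM KPO4; compound preincubates 10 min at 37C, NADPH regeneration starts turnover for 60 min. Luminescence after detection reagent gives activity.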
# [7] = target: Tyrosyl-DNA phosphodiesterase 1 (Homo sapiens) (UniProt Q9NUW8); test: Confirmation Assay for Inhibitors of Tyrosyl-DNA Phosphodiesterase (TDP1) (AID 489007); conditions: recombinant human TDP1 enzymatic activity, dose-response; also: potency is read from the fitted curve at half-maximal effect; nearly all actives have a fitted effect of over 40% in size
# Chain of Tyrosyl-DNA phosphodiesterase 1 (Homo sapiens) (Q9NUW8 whole entry, looked up): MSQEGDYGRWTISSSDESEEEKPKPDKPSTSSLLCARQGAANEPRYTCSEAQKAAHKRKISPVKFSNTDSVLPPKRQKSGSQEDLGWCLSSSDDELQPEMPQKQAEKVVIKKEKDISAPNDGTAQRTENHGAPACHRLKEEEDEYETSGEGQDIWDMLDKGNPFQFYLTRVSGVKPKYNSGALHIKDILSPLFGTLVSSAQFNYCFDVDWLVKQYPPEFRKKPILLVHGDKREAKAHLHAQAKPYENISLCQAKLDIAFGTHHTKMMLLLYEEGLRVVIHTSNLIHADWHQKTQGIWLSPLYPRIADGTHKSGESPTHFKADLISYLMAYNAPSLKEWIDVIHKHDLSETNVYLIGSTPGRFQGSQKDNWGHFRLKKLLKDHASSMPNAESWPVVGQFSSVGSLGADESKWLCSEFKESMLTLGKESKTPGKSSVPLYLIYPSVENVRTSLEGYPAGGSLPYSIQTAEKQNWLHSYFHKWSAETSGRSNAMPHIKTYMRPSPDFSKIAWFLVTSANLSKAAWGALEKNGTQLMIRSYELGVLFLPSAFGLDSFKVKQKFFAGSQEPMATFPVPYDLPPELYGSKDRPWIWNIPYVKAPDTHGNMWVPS
# Summary of the method: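 Compounds are preincubated 15 min at room temperature with 1 nM recombinant human Tdp1. The reaction starts on adding 15 nM FITC-phosphotyrosine DNA substrate, runs 5 min, and is detected by AlphaScreen beads after 10 min.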
# [8] = target: Ubiquitin carboxyl-terminal hydrolase 1 (Homo sapiens) (UniProt O94782); test: Inhibitors of USP1/UAF1: Pilot qHTS (AID 504865); conditions: purified USP1/UAF1, Ub-rhodamine cleavage fluorescence; series mostly up to 114 µM;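 also: rhodamine fluorescence freed from ubiquitin-rhodamine substrate followed over time; top concentration of the series differs between compounds; nearly all actives have a fitted effect of over 35% in size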
# Chain of Ubiquitin carboxyl-terminal hydrolase 1 (Homo sapiens) (O94782 whole entry, looked up): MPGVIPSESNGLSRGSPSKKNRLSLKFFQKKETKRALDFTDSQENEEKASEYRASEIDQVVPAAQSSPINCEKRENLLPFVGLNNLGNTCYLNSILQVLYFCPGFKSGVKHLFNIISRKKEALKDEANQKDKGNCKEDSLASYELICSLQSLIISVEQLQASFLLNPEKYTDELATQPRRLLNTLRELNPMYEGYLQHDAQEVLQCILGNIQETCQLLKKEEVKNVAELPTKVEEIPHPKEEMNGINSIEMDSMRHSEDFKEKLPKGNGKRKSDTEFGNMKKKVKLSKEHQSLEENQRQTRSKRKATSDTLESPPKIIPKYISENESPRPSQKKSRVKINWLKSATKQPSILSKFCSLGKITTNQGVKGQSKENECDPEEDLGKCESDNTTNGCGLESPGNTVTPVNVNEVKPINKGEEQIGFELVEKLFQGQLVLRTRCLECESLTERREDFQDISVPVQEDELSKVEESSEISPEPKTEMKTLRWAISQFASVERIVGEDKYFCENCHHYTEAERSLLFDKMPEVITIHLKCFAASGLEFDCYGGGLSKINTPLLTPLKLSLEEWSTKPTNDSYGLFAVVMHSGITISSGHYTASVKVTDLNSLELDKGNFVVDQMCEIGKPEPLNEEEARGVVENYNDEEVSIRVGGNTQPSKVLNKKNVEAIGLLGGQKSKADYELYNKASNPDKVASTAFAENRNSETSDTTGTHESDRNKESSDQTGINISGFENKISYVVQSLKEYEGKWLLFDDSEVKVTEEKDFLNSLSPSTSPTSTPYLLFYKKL
# Summary of the method: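 USP1/UAF1 complex (1nM) preincubated with compound 15 min at room temperature, then Ub-Rho substrate (150nM final) added. Fluorescence read kinetically at 480/540 nm, 6 reads every 60 seconds. Buffer: 50mM HEPES pH 7.8, 0.5mM EDTA, 0.1 mg/ml BSA, 1mM TCEP, 0.01% Tween-20.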
# [9] = S16 Schwann cell viability assay (CellTiter-Glo assay) (AID 624031); conditions: S16 rat Schwann cells viability, 24 h; series mostly up to 57.5 µM;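 also: native untransfected S16 rat Schwann cells; nearly all actives have a fitted effect of over 70% in size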
# Summary of the method: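 Counter-screen for cytotoxicity: parental S16 rat Schwann cells lacking the PMP22 reporters, treated 24 h with compound, viability from cellular ATP by CellTiter-Glo luminescence, normalized to DMSO (0%) and no-cell wells.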
# [10] = S16 Schwann cell PMP22 intronic element firefly luciferase assay (AID 624032); conditions: S16 rat Schwann cells, PMP22 element FLuc, 24 h; series mostly up to 57.5 µM; also: nearly all actives have a fitted effect of over 30% in size
# Summary of the method: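 Luciferase reporter of PMP22 intronic-element expression in stably transfected S16 rat Schwann cells, read by ONE-Glo luminescence after 24 h compound exposure at 37 C. Activity scaled between DMSO (0%) and positive-control PTC124; concentration-effect curves quality-classified.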
# [11] = S16 Schwann cell PMP22 intronic element beta-lactamase assay (AID 624044; calls by dose curve; also: nearly all actives have a fitted effect of over 15% in size); conditions: S16 rat Schwann cells, PMP22 element beta-lactamase FRET, 24 h; ratio activity, negative = inhibition: at 38.3 µM (top of the series)
# Summary of the method: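 Beta-lactamase reporter under a PMP22 intronic regulatory element in stable S16 rat Schwann cells; 24 h compound exposure. 460 nm blue signal normalized between DMSO (0%) and potassium clavulanate, with 535 nm FRET tracking viability; curves classed by r2 and response.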
# DFO2036 = test: qHTS profiling for inhibitors of Plasmodium falciparum proliferation (AID 504749); also: nearly all actives have a fitted effect of over 60% in size; conditions: P. falciparum in erythrocytes, SYBR Green DNA, 72 h; series mostly up to 28.7 µM
# Summary of the method: (§1)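 SYBR Green fluorescence of parasite DNA, read after lysis and overnight dark incubation, measured growth over 72 h in erythrocyte culture at 0.3% parasitemia and 2.5% hematocrit. Data normalised to DMSO and 0.29 uM artemisinin, with plate-drift correction.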
# TAB109 = test: as above; conditions: P. falciparum in erythrocytes, SYBR Green DNA, 72 h; series mostly up to 28.7 µM
# Summary of the method: as §1
compound,measurement,setting,value
NCCC[C@@H](CC(=O)N[C@@H]1CCNC[C@H]1C(=O)N[C@H](CC(=O)N[C@@H](CCC(=O)O)CC(=O)O)Cc1ccccc1)NC(=O)C[C@H](CO)NC(=O)[C@@H]1CNCC[C@H]1N,Potency,[1],> 46 µM
same,Potency,[2],inactive
same,Potency,[3],inactive
NCCC[C@@H](CC(=O)N[C@@H]1CCCC[C@H]1C(=O)N[C@H](CC(=O)N[C@@H](CCC(=O)O)CC(=O)O)Cc1ccccc1)NC(=O)C[C@H](Cc1ccccc1)NC(=O)[C@@H]1CCCC[C@H]1N,Potency,[1],> 46 µM
same,Potency,[2],inactive
same,Potency,[3],inactive
CC(C)C[C@@H](CC(=O)N[C@@H](CCC(=O)O)CC(=O)O)NC(=O)[C@@H]1CNCC[C@H]1NC(=O)C[C@@H](NC(=O)C[C@H](Cc1ccccc1)NC(=O)[C@@H]1CNCC[C@H]1N)C(C)C,Potency,[1],> 46 µM
same,Potency,[4],inactive
same,Potency,[5],inactive
same,Potency,[3],inactive
same,Potency,[6],inactive
Cc1ccc(NC(=O)CN2C(=O)S/C(=C\c3ccc(-c4cccc(C(=O)O)c4C)o3)C2=O)cc1,Potency,[7],11.2 µM (active)
CC(C)C[C@@H](CC(=O)N[C@@H](CCCN)CC(=O)N[C@@H]1CCNC[C@H]1C(=O)N[C@H](CC(=O)N[C@@H](CCC(=O)O)CC(=O)O)CC(C)C)NC(=O)[C@@H]1CNCC[C@H]1N,Potency,[1],> 46 µM
same,Potency,[4],inactive
same,Potency,[2],inactive
same,Potency,[3],inactive
same,Potency,[6],inactive
CC(C)[C@@H](CC(=O)N[C@@H]1CCCC[C@H]1C(=O)N[C@H](CC(=O)N[C@@H](CCC(=O)O)CC(=O)O)Cc1ccccc1)NC(=O)C[C@H](Cc1ccccc1)NC(=O)[C@@H]1CCCC[C@H]1N,Potency,[1],> 46 µM
same,Potency,[4],inactive
same,Potency,[2],inactive
same,Potency,[5],inactive
same,Potency,[3],inactive
same,Potency,[6],inactive
NCCC[C@@H](CC(=O)N[C@@H]1CCNC[C@H]1C(=O)N[C@H](CC(=O)N[C@@H](CCC(=O)O)CC(=O)O)Cc1ccccc1)NC(=O)C[C@H](Cc1c[nH]c2ccccc12)NC(=O)[C@@H]1CCCC[C@H]1N,Potency,[1],> 46 µM
same,Potency,[4],inactive
same,Potency,[2],inactive
same,Potency,[5],inactive
same,Potency,[3],inactive
CC(C)C[C@@H](CC(=O)N[C@@H](CCC(=O)O)CC(=O)O)NC(=O)[C@@H]1CNCC[C@H]1NC(=O)C[C@H](CCCN)NC(=O)C[C@H](Cc1c[nH]c2ccccc12)NC(=O)[C@@H]1CCCC[C@H]1N,Potency,[1],> 46 µM
same,Potency,[4],inactive
same,Potency,[2],inactive
same,Potency,[5],inactive
same,Potency,[3],inactive
same,Potency,[6],inactive
CC(C)[C@@H](CC(=O)N[C@@H]1CCCC[C@H]1C(=O)N[C@H](CC(=O)N[C@@H](CCC(=O)O)CC(=O)O)Cc1ccccc1)NC(=O)C[C@H](Cc1ccccc1)NC(=O)[C@@H]1CNCC[C@H]1N,Potency,[1],> 46 µM
same,Potency,[4],inactive
same,Potency,[2],inactive
same,Potency,[3],inactive
CC(O)C(N)C(=O)O (stereo not drawn),Potency,[8],inactive
same,Potency,[9],inactive
same,Potency,[10],inactive
same,Potency,[11],inactive
same,Potency,DFO2036,inactive
same,Potency,TAB109,inactive
COc1ccc(OCc2cc(C(=O)O)c(C)o2)cc1,Potency,[7],10 µM (active)
Cc1ccc(S(=O)(=O)NC(=O)NC(C)Cc2ccccc2)cc1 (stereo not drawn),Potency,[8],inactive
same,Potency,[9],inactive
same,Potency,[10],inactive
same,Potency,DFO2036,inactive
same,Potency,TAB109,inactive
O=C(O)CCC(=O)N(Cc1cccs1)Cc1cccs1,Potency,[7],112 µM (active)
O=C1CC(=O)N(Cc2ccco2)C(=S)N1,Potency,[7],15.8 µM (active)
CO/N=C(/C(=O)N[C@@H]1C(=O)N2C(C(=O)O)=C(C[n+]3ccc(N)n3CCO)CS[C@H]12)c1csc(N)n1,Potency,[8],inactive
same,Potency,[9],inactive
same,Potency,[10],inactive
same,Potency,DFO2036,inactive
same,Potency,TAB109,inactive
Nc1ccc2c(c1Cl)C(=O)c1ccc(N)c(Cl)c1C2=O,Potency,[7],3.55 µM (active)
CCCCC/C(C=O)=C/c1ccccc1,Potency,[8],inactive
same,Potency,[9],inactive
same,Potency,[10],inactive
same,Potency,[11],inactive
same,Potency,DFO2036,inactive
same,Potency,TAB109,inactive
OC[C@@H]1[C@@H](c2ccc(Cl)cc2)C(c2cccc(Cl)c2)=NN1c1ccccc1,Potency,[7],50.1 µM (active)
Cc1c(C(=O)O)sc2nc3n(c(=O)c12)CCC3,Potency,[7],6.31 µM (active)
CC(C)CN(C(=O)COC(=O)c1cc2c(s1)CCC2)C1CCS(=O)(=O)C1 (stereo not drawn),Potency,[7],44.7 µM (active)
O=C1CN(C(=O)/C=C/c2ccco2)c2ccccc2N1,Potency,[7],44.7 µM (active)
